# This is part of a sample that, as a whole, favours compounds with a hit. Of some 79,000 tested, about 15% had one in any assay. A number with no mark means an inactive call. The source made the active and inactive calls. Rule as the data show it: active = growth inhibition above about 70%; inactive = the rest.
# Columns and labels:
# [1] = NCI Yeast Anticancer Drug Screen. Data for the rad50 strain (AID 155);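 also: 0% = growth of vehicle-only cultures of the same strain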; settings: S. cerevisiae rad50 strain growth inhibition; at 50.0 µM; stronger effect = higher value
# Summary of the method: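 Vehicle-treated cultures provide the reference for the growth inhibition reported for compound-exposed, repair-deficient yeast.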
# [2] = NCI Yeast Anticancer Drug Screen. Data for the mec2-1 strain (AID 157); settings: S. cerevisiae mec2-1 strain, at 50.0 µM, stronger effect = higher value
# Summary of the method: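 Test agents were screened against the mec2-1 yeast strain, with defined DNA repair or cell cycle alteration. Growth was scored as inhibition against vehicle-only controls.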
# [3] = NCI Yeast Anticancer Drug Screen. Data for the sgs1 mgt1 strain (AID 161);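 also: 0% = growth of cultures given vehicle only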; settings: S. cerevisiae sgs1 mgt1 strain, at 50.0 µM, stronger effect = higher value
# Summary of the method: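 Test agents were incubated with a DNA-repair-mutant yeast strain. Growth was then read and compared against vehicle-treated controls.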
# [4] = NCI Yeast Anticancer Drug Screen. Data for the cln2 rad14 strain (AID 165);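 also: 0% = growth equal to vehicle treated cultures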; settings: S. cerevisiae cln2 rad14 strain, at 50.0 µM, stronger effect = higher value
# Summary of the method: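 Growth of compound-exposed yeast (cln2 rad14 genotype) measured and expressed as inhibition relative to vehicle.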
# [5] = NCI Yeast Anticancer Drug Screen. Data for the bub3 strain (AID 167); settings: S. cerevisiae bub3 mutant strain, at 50.0 µM, stronger effect = higher value
# Summary of the method: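 Mutant yeast screening strain plus compound; vehicle-treated cultures serve as the 0% inhibition reference.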
# [6] = NCI Yeast Anticancer Drug Screen. Data for the mlh1 rad18 strain (AID 175); settings: S. cerevisiae mlh1 rad18 strain growth inhibition; at 50.0 µM; stronger effect = higher value
# Summary of the method: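 In this whole-cell yeast screen, a strain with altered DNA damage repair is challenged with compound, and its growth is measured against matched vehicle-treated controls.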
Compound,growth inhibition [1],growth inhibition [2],growth inhibition [3],growth inhibition [4],growth inhibition [5],growth inhibition [6]
O=C(Cl)c1cc(C(=O)Cl)cc(C(=O)Cl)c1,-28.6%,-51.2%,-24.2%,7.15%,-28.4%,-28.6%
COc1cc(OC)cc(C(NC(C)=O)NC(C)=O)c1,5.45%,2.55%,7.7%,-31.2%,1.5%,17.1%
CCOC(=O)c1cc(C=O)oc1C,6.8%,-4.2%,-8.1%,-42.6%,2%,-0.75%
CC1=NN(C(=O)c2cccnc2)C(=O)C1N=Nc1ccc(S(=O)(=O)Nc2ccccn2)cc1 (stereo unspecified),25.6%,-8.75%,4.75%,11.4%,-1.6%,1.8%
COC(=O)C(Cl)=C1CC1,5.7%,10.4%,-6.95%,18.6%,6.25%,-5.6%
O=[N+]([O-])c1ccc2c(Cl)[nH]nc2c1,35.1%,27.6%,29.8%,30.8%,39%,23.9%
NC(=O)C1OC1(c1ccccc1)c1ccccc1 (stereo unspecified),20.8%,5.2%,3.05%,-2.1%,4.15%,3.15%
Nc1cc2c(cc1I)-c1ccccc1C2O (stereo unspecified),1.65%,4.55%,-12.8%,-2.9%,11.2%,-8.75%
COc1ccc2c(CCn3ccccc3=O)cccc2c1,-13.3%,-8.5%,7.55%,-13.9%,44.9%,-11.2%
O=[N+]([O-])c1ccc(Cl)c(F)c1Cl,-13%,-17.1%,-0.2%,5.15%,-3.9%,-12.2%
O=C(Cn1ccccc1=O)c1ccc(F)cc1,9.65%,-0.15%,0%,-18.6%,1.7%,-8.25%
Cc1c(N(C)C)ccc2c(=O)c3cccc(CC(=O)O)c3oc12,20%,21.7%,-5.35%,8.6%,-16.1%,-5.05%
CC(=O)Nc1cc(OC(C)=O)c(OC(C)=O)c2ccccc12,-7.45%,-6.9%,-0.6%,-1.55%,-33.1%,1.1%
Cc1oc([N+](=O)[O-])cc1C(=O)O,10.5%,7.5%,-1.65%,-69.7%,-20.1%,-8.25%
CC(C)(C)c1cc(C(=O)O)ccc1C(=O)O,-4.2%,12.1%,-2.75%,-4.2%,-26.4%,-8.15%
O=S(=O)(CS(=O)(=O)N1CCCCC1)N1CCCCC1,-3.8%,-5.4%,-3.4%,-9.7%,6.7%,0.95%
COc1cc2c(c3oc(=O)cc(CCC(=O)O)c13)C1CC(=O)OC1O2 (stereo unspecified),3.75%,-16.6%,-9.15%,1%,-10.7%,10.8%
CC1=c2c(oc3cc(O)c(Nc4c(C)cc(O)cc4O)c(C)c23)=CC(=O)C1=Nc1c(C)cc(O)cc1O,17.9%,7.8%,0.45%,-2.3%,-35%,18.4%
COc1cc([C@@H]2C3C(=O)c4ccccc4C3[C@@H](c3cc(OC)c(OC)c(OC)c3)C23Cc2ccccc2C3=O)cc(OC)c1OC (stereo partly specified),-6.5%,-0.95%,-11.2%,4.55%,23.4%,16%
C=Cc1c2ccccc2cc2c1ccc1ccccc12,89.3% (active),95.2% (active),93.5% (active),87.2% (active),93.3% (active),95.2% (active)
NC(=S)N/N=c1\cc(C(=O)Nc2ccc([N+](=O)[O-])cc2[N+](=O)[O-])oc2ccccc12,19.1%,26.3%,16.1%,-6%,22.9%,28%

Compound,growth inhibition [1],growth inhibition [2],growth inhibition [3],growth inhibition [4],growth inhibition [5],growth inhibition [6]
COc1cc2cccc(N=Cc3ccccc3Cl)c2cc1OC,-8.7%,-7.4%,-11.3%,27.9%,8.55%,-3.8%
COc1ccc(C(=O)C[n+]2cc(Br)cc(Br)c2)cc1,7.9%,-12.8%,-7%,-3.95%,14.1%,-8.95%
CSc1nc(NC(=O)O)c(N(C(C)=O)C(=O)O)c(=O)n1C,-15.3%,0.6%,4.55%,19.7%,-9.35%,-13.5%
C/C(=C\N1CCCCC1)C(=O)c1ccc(F)cc1,9.3%,13.2%,-4.65%,6.25%,-16.4%,24.7%
CSCC1CC(c2ccc(Cl)cc2)=NO1 (stereo unspecified),27.8%,6.8%,1.05%,-1.4%,0.45%,32.6%
COc1ccc(C(O)C2CC(=O)NN=C2C)cc1OC (stereo unspecified),8.05%,-0.85%,-3.3%,6.7%,8.7%,-1.7%
Cc1ccc(NC(=O)/C(CC(=O)c2c[n+](=O)c3ccccc3n2O)=N\NC(=O)C[n+]2ccccc2)cc1,14.1%,-1.25%,-1.75%,24.8%,20.3%,-0.85%
O=C(CCCC(=O)N/N=C/c1cc(Cl)ccc1[N+](=O)[O-])N/N=C\c1cc(Cl)ccc1[N+](=O)[O-],20.7%,12.1%,11.1%,10.7%,-1.9%,7%
N#Cc1c(-c2ccco2)c2c(n(C3OC(CO)C(O)C(O)C3O)c1=S)CCCC2 (stereo unspecified),-12.3%,6.9%,15.7%,-7.75%,5%,14.8%
Fc1cccc2cccnc12,0.05%,-4.45%,11.2%,5.65%,12.7%,7.4%
CC(CO)C1C[C@H](O)[C@@]2(C)CC(=O)C=C(CO)[C@@H]2C1 (stereo partly specified),35%,22.6%,-3.55%,25.9%,-7.15%,-46%
CCOC(=O)/C(=C/c1cc(OC)ccc1OC)P(=O)(OCC)OCC,6.05%,-12.9%,-17.6%,-25.1%,4.65%,-0.9%
c1ccc(OCCSCCCCCCCCCCSCCOc2ccccc2)cc1,-5.85%,-11.8%,-25.6%,-12.6%,-28.6%,-24.5%
Cc1ccc2c(c1O)C(=O)c1ccccc1C2=O,35%,13.1%,-8.8%,-16.9%,29.7%,46.5%
O=C(N/N=C/c1ccccc1F)c1ccncc1,1.1%,5%,-0.95%,-24.4%,-7.65%,23.9%
CC(C)(CS(C)(=O)=O)C(=O)O,2.5%,-18.9%,3.05%,-7.55%,-2.05%,4.65%
NC(=O)c1cc(Cl)c(N)c(Cl)c1,8.2%,-7.65%,-11.6%,-5.25%,-12.4%,-11.8%
CC1=CC[C@](C)(O)[C@@]2(C)CC[C@H]3C(=C(C)C)C(=O)C[C@]3(C)C[C@H]12,9%,1.3%,19.9%,33.4%,10.2%,17.5%
CC(C)C(Br)C(=O)N1CCOCC1 (stereo unspecified),-0.4%,-17.9%,-5.2%,-20.6%,-9.6%,-5.15%
CCOC(=O)NN(C/C(Cl)=C/Cl)C/C(Cl)=C/Cl,-2%,-0.95%,0.4%,-46.8%,7.35%,-5.55%

# From PubChem BioAssay (NCI)
